Source: PubChem
In the library only some 4.9% were active in any assay of this set; here they are far more common.
TIM10 inh – growth inhibitors of TIM10 yeast strain; S. cerevisiae TIM10 strain growth, BacTiter-Glo luminescence, 24 h; inhibition, % at 10 µM; 330,000 compounds, 1.4% hits;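 active = inhibition of 40% or more at the single tested concentration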;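 also: wild-type TIM10 isogenic control strain grown at permissive 25 °C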
SKKanGAS inh – inhibitors of SKKanGAS S. pyogenes growth in kanamycin (SK-promoter or general growth effect); AID 1662; inhibition, % at 7.5 µM; BacTiter-Glo, 6 h; 300,000 compounds, 1.3% hits;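 active = mean replicate score, as percent of positive control median, at least 50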;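 also: strain carries kanamycin resistance gene driven by streptokinase promoter and grows in 40 µg/ml kanamycin; loss of luminescence reflects streptokinase promoter inhibition or plain growth inhibition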
NLRP3 yeast inh – NALP3 inhibition in yeast. Yeast reconstituted NLRP3/ASC/caspase-1, beta-gal luminescence, 24 h. AID 2825. 330,000 compounds, 0.39% hits. inhibition, % at 10 µM;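 active = inhibition of 50% or more; inactive = inhibition below 50%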
NALP1 yeast inh – inhibitors of NALP1 inflammasome in yeast; inhibition, % at 10 µM; 280,000 compounds, 0.61% hits; AID 2071; S. cerevisiae NALP1/ASC/caspase-1 growth, X-gal OD620, 72 h; in the data active = inhibition mostly above about 24%, no sharp cut-off; inactive = mostly below about 32%
tim23-1 inh – tim23-1 yeast growth inhibition; S. cerevisiae tim23-1 growth, BacTiter-Glo luminescence, 24 h; inhibition, % at 20 µM; 330,000 compounds, 1.3% hits; AID 463212;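 active = growth inhibition of the mutant yeast at or above 50%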;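 also: temperature-sensitive mutant grown at 25 °C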
tim10-1 inh – tim10-1 yeast growth inhibition. S. cerevisiae tim10-1 ts strain growth, BacTiter-Glo, 24 h. inhibition, % at 20 µM. 330,000 compounds, 2.2% hits. AID 463190;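 active = inhibition of at least 40%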;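 also: mutant grown at 25 °C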
tim10-1 confirm – tim10-1 yeast growth inhibition, confirmed. inhibition, % at 20 µM. shares compounds with tim10-1 inh. S. cerevisiae tim10-1 ts strain growth, BacTiter-Glo, 24 h. 7,400 compounds, 56% hits;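 active = inhibition of yeast growth at or above a set limit in either of two repeat tests at 20 µM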;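 also: tim10-1 mutant grown at permissive 25 °C to find synthetic lethal compounds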
tim10 confirm – confirmation of TIM10 yeast growth inhibitors. AID 463215. shares compounds with TIM10 inh. 4,600 compounds, 63% hits. S. cerevisiae tim10 strain growth, BacTiter-Glo luminescence, 24 h. inhibition, % at 10 µM;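 active = inhibition of yeast growth at or above a set limit in either of two replicates at 10 µM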; also: this counterscreen used the strain with wild-type TIM10
tim23-1 conf – tim23-1 yeast growth inhibition, confirmed; shares compounds with tim23-1 inh; S. cerevisiae tim23-1 growth, BacTiter-Glo luminescence, 24 h; inhibition, % at 20 µM; 4,400 compounds, 83% hits;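 active = inhibition above about 39% in either of two replicate wells at 20 µM, limit read from the data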;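 also: temperature-sensitive tim23-1 mutant grown at 25 °C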
Large screens that a line does not name were inactive (follow-up assays come after a bar, where shown).

O=[N+]([O-])c1cc(-c2nc(-c3ccncc3)no2)cc([N+](=O)[O-])c1	TIM10 inh 69, tim23-1 inh 72, tim10-1 inh 76 | tim10-1 confirm 67 | tim10 confirm inactive | tim23-1 conf 81
c1ccc(-c2noc(-c3ccc4c(c3)OCO4)n2)nc1	SKKanGAS inh 76, tim23-1 inh 52, tim10-1 inh 49 | tim10-1 confirm 40 | tim23-1 conf 60
CC1(C)C(=O)Nc2ccccc2N1C(=O)COC(=O)Cc1ccc(Cl)c(Cl)c1	none (no result: SKKanGAS inh, NALP1 yeast inh)
COc1ccc2c(c1)sc1nc(-c3ccccc3)cn12	tim23-1 inh 60, tim10-1 inh 40 | tim10-1 confirm inactive | tim23-1 conf 67
FC(F)C(F)(F)c1cc(-c2ccc(Cl)cc2)n[nH]1	tim23-1 inh 52, tim10-1 inh 52 | tim10-1 confirm 42 | tim23-1 conf 41
O=C(CCl)Nc1sccc1C(=O)c1ccccc1	TIM10 inh 47, tim23-1 inh 60, tim10-1 inh 54 (no result: NALP1 yeast inh) | tim10-1 confirm 55 | tim10 confirm 52 | tim23-1 conf 50
COc1ccc(-c2cc(-c3cc(OC)ccc3O)[nH]n2)cc1	TIM10 inh 51, tim23-1 inh 59, tim10-1 inh 44 | tim10-1 confirm 29 | tim10 confirm 42 | tim23-1 conf 61
CCOc1ccc(NCc2nnc(SCc3ccc(Cl)cc3)n2-c2ccccc2)cc1	TIM10 inh 47, tim23-1 inh 52, tim10-1 inh 46 | tim10-1 confirm 42 | tim10 confirm inactive | tim23-1 conf 56
CCOc1ccccc1/C=C/C(=O)c1ccc(Cl)cc1	none
O=C(Nc1ccccc1Cl)N1CCCN(c2nc(-c3ccccc3)ns2)CC1	TIM10 inh 46, tim23-1 inh 55, tim10-1 inh 43 | tim10-1 confirm inactive | tim10 confirm 33 | tim23-1 conf 45
CC1=NOC(=O)/C1=C\c1ccc(-c2ccc(Cl)cc2Cl)o1	SKKanGAS inh 70, tim23-1 inh 81, tim10-1 inh 46 | tim10-1 confirm 46 | tim23-1 conf 51
Cc1ccc(C)c(S(=O)(=O)N2CCN(C(=O)CN3C(=O)C4CC=CCC4C3=O)CC2)c1 (configuration not stated)	none (no result: SKKanGAS inh, NALP1 yeast inh)
CCOC(=O)C1=C(C)N(C)C(=S)NC1c1ccccc1Cl (configuration not stated)	none
Cc1ccc(C)c2c1[nH]c1ccc([N+](=O)[O-])cc12	tim23-1 inh 68, tim10-1 inh 50 | tim10-1 confirm 31 | tim23-1 conf 51
COc1cccc(C(=O)O/N=C(\N)c2ccc(C)cc2)c1	TIM10 inh 72, tim23-1 inh 69, tim10-1 inh 57 | tim10-1 confirm 41 | tim10 confirm 82 | tim23-1 conf 71
CCN1C(=O)[C@H]2[C@@H](c3ccc(C)cc3)N3C(=O)N(c4cccc(Br)c4)C(=O)[C@@]3(CC(C)C)[C@H]2C1=O	none (no result: NALP1 yeast inh)
CCC1CCc2sc(C(=O)N3CCN(c4ccccn4)CC3)cc2C1 (configuration not stated)	tim23-1 inh 56, tim10-1 inh 46 | tim10-1 confirm 34 | tim23-1 conf 56
O=[N+]([O-])c1ccc(S(=O)(=O)Nc2ccc(S(=O)(=O)N3CCCC3)cc2)cc1	none
CC(=O)/C(=N/Nc1ccc([N+](=O)[O-])cc1)N1CCCc2ccccc21	none (no result: NALP1 yeast inh)
CC1(C)Cc2ccccc2-c2nc3n(c(=O)c21)CCS3	none
Cn1c(/C(C#N)=C/C2CC=CCC2)nc2ccccc21 (configuration not stated)	tim23-1 inh 69, tim10-1 inh 43 | tim10-1 confirm 39 | tim23-1 conf 51
Cc1noc(C)c1S(=O)(=O)N(C)CC(=O)NCc1ccccc1	none
CCOC(=O)C1=C(C)N=C2SC(C(=O)OC)=CC(=O)N2C1c1ccc(OC)cc1 (configuration not stated)	TIM10 inh 71, tim23-1 inh 75, tim10-1 inh 69 | tim10-1 confirm 78 | tim10 confirm 75 | tim23-1 conf 60
COCCCNC(=S)N1CCN(c2nc(C)nc3sc4c(c23)CCCC4)CC1	none
Cc1ccccc1OCC(=O)NC(=S)Nc1cccc2cc(O)ccc12	tim23-1 inh 63, tim10-1 inh 57 | tim10-1 confirm 55 | tim23-1 conf 49
CN(CCOc1ccccc1)C(=O)CNC(=O)c1ccc(C(C)(C)C)cc1	none (no result: SKKanGAS inh, NALP1 yeast inh)
O=C(COc1ccccc1Br)c1ccc(O)cc1O	tim23-1 inh 66, tim10-1 inh 50 | tim10-1 confirm 40 | tim23-1 conf 58
Cn1c(=O)c(Sc2ccccc2)c(O)c2ccccc21	none
N#C/C(=C\c1c(Cl)cccc1Cl)c1nc2ccccc2[nH]1	TIM10 inh 48, tim23-1 inh 61, tim10-1 inh 63 | tim10-1 confirm 53 | tim10 confirm 52 | tim23-1 conf 73
N#C/C(=C\c1c(Cl)cccc1Cl)c1nc2ccccc2o1	TIM10 inh 40, tim23-1 inh 62, tim10-1 inh 73 | tim10-1 confirm 75 | tim10 confirm inactive | tim23-1 conf 74
CN1CCc2c(sc3nc(SCC(=O)N4CCOCC4)n(-c4ccc(Cl)cc4)c(=O)c23)C1	none
Cc1ccc2nc(C)c(CN3CCN(c4ccc([N+](=O)[O-])cc4Cl)CC3)n2c1	none
CCOC(=O)c1cc(CC)sc1NC(=O)c1cc(OCC)c(OCC)c(OCC)c1	none
COc1ccc(NC(=O)c2ccc(OC(=S)N(C)c3ccc(OC)cc3)cc2)cc1	none
Cc1noc(/C=C/c2ccccn2)c1[N+](=O)[O-]	TIM10 inh 51, NALP1 yeast inh 41, tim23-1 inh 62, tim10-1 inh 53 | tim10-1 confirm 62 | tim10 confirm 58 | tim23-1 conf 54
CC(=O)c1nc2ccccc2n1S(=O)(=O)c1ccc(Cl)cc1	none
CCOC(=O)c1c(C)[nH]c(C)c1S(=O)(=O)N(C)CC(=O)N(C)Cc1ccccc1	none
O=C(OCc1nnc(-c2ccccc2)o1)c1ccc([N+](=O)[O-])o1	tim23-1 inh 80, tim10-1 inh 78 (no result: NALP1 yeast inh) | tim10-1 confirm 59 | tim23-1 conf 84
COc1cc(C(=O)ON=C2C=C(C)C(=O)C(C)=C2)cc(OC)c1OC	none
CC1CCN(C(=O)CCCC(=O)N2CCC(C)CC2)CC1	none
